{"source": "PubChem BioAssay (NCATS)", "note": "Results filed as inconclusive are left out. Where a call stands in place of a potency, no number is given. Calls of active or inactive are those of the source. The call rests on the fitted dose curve.", "data": [{"test": "Cytotoxicity counterscreen for inhibitors of SARS-CoV-2 cell entry (AID 1645845); further: nearly all actives have a fitted effect of over 50% in size", "conditions": "cell viability (SARS-CoV-2 entry assay cells); series mostly up to 57.1 µM; activity change, negative = cytotoxicity: at the top concentration", "text": "Assay Provider: Wei Zheng, Ph.D.\nNational Center for Advancing Translational Sciences, National Institute of Health, Rockville, MD.\nSARS-CoV-2 spike protein, within the viral envelope, mediates viral attachment and infection of host cells. The SARS-CoV-2 spike protein specifically binds to the host receptor ACE2 (Angiotensin-converting enzyme 2). This interaction promotes endocytosis of the viral particle, additional events lead to viral-host cell membrane fusion and release of the viral contents, allowing viral replication.\nWhile SARS-CoV-2 requires BSL-3 facilities for live virus work, pseudo-typed partices (PP) that incorporate SARS-CoV-2 spike proteins without replication elements could facilitate studies on viral entry mechanisms in a BSL-2 setting. This PP cell entry assay could also enable screening of small molecule compound libraries in BSL-2 setting to identify inhibitors of SARS-CoV-2 cell entry. To eliminate false positive compounds, ATP content cytotoxicity assay was screened in the same cell line.\nSEQUENCE No. (e.g., 1, 2, 3, etc.); […] (e.g., Cells, Incubation, Reagent, etc.); VALUE and DESCRIPTION.\n1. Cells. Seed 1500 HEK293-ACE2 cells (Expi293F with stable expression of human ACE2) in 2 uL/well media (DMEM, 10% FBS, 1x L-glutamine, 1x Pen/Strep, 1 ug/ml puromycin) in white 1536-well assay plates (Greiner #782073).\n2. Incubation. Incubate at 37 C with 5% CO2 overnight (~16 h).\n3. Compounds. Dispense 23 nL/well compounds in DMSO via pin transfer.\n4. Incubation. Incubate for 1 h at 37C 5% CO2.\n5. Reagent. Dispense 2 uL/well of media (DMEM, 10% FBS, 1x L-glutamine, 1x Pen/Strep, 1 ug/ml puromycin).\n6. Incubation. Incubate at for 48h at 37C 5% CO2\n7. Reagent. Dispense 4 uL/well of ATPLite 1step luminescence assay reagent (PerkinElmer #6016739).\n8. Incubation. Incubate for 15 min at room temperature.\n9. Detection. Read luminescence signal (Viewlux plate reader, PerkinElmer). Data was normalized with wells containing cells as 100%, and wells without cells (media only control) as 0%.", "values": [{"smiles": "OC(CCN1CCCCC1)(c1ccccc1)C1CC2C=CC1C2", "note": "(stereo not given)", "Potency": "inactive"}, {"smiles": "Nc1ccn(C2CO[C@H](CO)O2)c(=O)n1", "note": "(stereo not given in full)", "activity change, negative = cytotoxicity": "-0.468% (inactive)"}, {"smiles": "NS(=O)(=O)c1cc(C(=O)O)c(NCc2ccco2)cc1Cl", "outcome": "inactive"}, {"smiles": "CCN(CC)Cc1nccn1-c1ccc([N+](=O)[O-])cc1C(=O)c1ccccc1Cl", "outcome": "inactive"}, {"smiles": "N#C/C(=C1/SC[C@@H](c2ccc(Cl)cc2Cl)S1)n1ccnc1", "activity change, negative = cytotoxicity": "-10.1% (inactive)"}, {"smiles": "CC1(C)[C@@H](OC(=O)CCC(=O)O)CC[C@]2(C)[C@H]3C(=O)C=C4[C@@H]5C[C@@](C)(C(=O)O)CC[C@]5(C)CC[C@@]4(C)[C@]3(C)CC[C@@H]12", "activity change, negative = cytotoxicity": "1.88% (inactive)"}, {"smiles": "CCCCOc1ccc(OCCCN2CCOCC2)cc1", "activity change, negative = cytotoxicity": "-3.78% (inactive)"}, {"smiles": "O=C(O)CCC(=O)c1ccc(-c2ccccc2)cc1", "outcome": "inactive"}, {"smiles": "CCOC(=O)Nc1ccc(NCc2ccc(F)cc2)nc1N", "outcome": "inactive"}, {"smiles": "Cc1cccc(N(C)C(=S)Oc2ccc3c(c2)C2CCC3C2)c1", "note": "(stereo not given)", "activity change, negative = cytotoxicity": "-3.24% (inactive)"}, {"smiles": "O=[N+]([O-])c1nccn1CO[C@@H](CO)[C@H](O)CO", "outcome": "inactive"}, {"smiles": "CNC(=O)c1c(I)c(NC(=O)CCCCC(=O)Nc2c(I)c(C(=O)O)c(I)c(C(=O)NC)c2I)c(I)c(C(=O)O)c1I", "activity change, negative = cytotoxicity": "-21.5% (inactive)"}, {"smiles": "CN(C)C(=O)Oc1cccc([N+](C)(C)C)c1", "outcome": "inactive"}, {"smiles": "N=C(N)c1ccc(OCCCOc2ccc(C(=N)N)cc2)cc1", "activity change, negative = cytotoxicity": "-2.35% (inactive)"}, {"smiles": "CC(=O)OCC(=O)[C@@]1(O)CC[C@H]2[C@@H]3CCC4=CC(=O)C=C[C@]4(C)[C@H]3[C@@H](O)C[C@@]21C", "Potency": "inactive"}, {"smiles": "CCCC(=O)O[C@]1(C(=O)CC)CC[C@H]2[C@@H]3CCC4=CC(=O)CC[C@]4(C)[C@H]3[C@@H](O)C[C@@]21C", "activity change, negative = cytotoxicity": "-3.17% (inactive)"}, {"smiles": "CCC(=O)c1ccc(O)cc1", "outcome": "inactive"}, {"smiles": "O=C(O)/C=C/c1ccc(Cn2ccnc2)cc1", "Potency": "inactive"}, {"smiles": "CNC(=O)Oc1cccc2ccccc12", "outcome": "inactive"}, {"smiles": "CC(=O)Oc1c(C)c(C)c2c(c1C)CC[C@@](C)(CCC[C@H](C)CCC[C@H](C)CCCC(C)C)O2", "outcome": "inactive"}, {"smiles": "CN(C)CCOC(c1ccccc1)c1ccc(Br)cc1", "note": "(stereo not given)", "outcome": "inactive"}, {"smiles": "CCOC(=O)c1ncn2c1CN(C)C(=O)c1c(I)cccc1-2", "outcome": "inactive"}, {"smiles": "Oc1ccc(C(O)CNCCCCCCNCC(O)c2ccc(O)c(O)c2)cc1O", "note": "(stereo not given)", "outcome": "inactive"}, {"smiles": "CCC1(c2cccc(O)c2)CCCCN(C)C1", "note": "(stereo not given)", "activity change, negative = cytotoxicity": "2.16% (inactive)"}, {"smiles": "CCCCCCCCCCCCCCCCCCOCC(O)CO", "note": "(stereo not given)", "activity change, negative = cytotoxicity": "-11.3% (inactive)"}, {"smiles": "C=CCCCCCCCCC(=O)O", "outcome": "inactive [at 27.1 µM]"}, {"smiles": "CCN(CC)C(=O)c1cccc(C)c1", "outcome": "inactive"}, {"smiles": "CC1(C)O[C@@H]2C[C@H]3[C@@H]4CCC5=CC(=O)CC[C@]5(C)[C@@]4(F)[C@@H](O)C[C@]3(C)[C@]2(C(=O)CCl)O1", "outcome": "inactive"}, {"smiles": "CCN[C@H]1C[C@H](C)S(=O)(=O)c2sc(S(N)(=O)=O)cc21", "Potency": "inactive"}, {"smiles": "COc1ccc(CN(CCN(C)C)c2ccccn2)cc1", "outcome": "inactive"}, {"smiles": "CC(C)c1cc2c(cc1S(=O)(=O)O)[C@@]1(C)CCC[C@@](C)(C(=O)O)[C@@H]1CC2", "outcome": "inactive"}, {"smiles": "CC(C)OC(=O)C(C(=O)OC(C)C)=C1SC=CS1", "Potency": "inactive"}, {"smiles": "CCN(CC)C(=O)Nc1ccc(OCC(O)CNC(C)(C)C)c(C(C)=O)c1", "note": "(stereo not given)", "activity change, negative = cytotoxicity": "1.67% (inactive)"}, {"smiles": "CCOc1c(N2CCOCC2)cnn(C)c1=O", "activity change, negative = cytotoxicity": "4.62% (inactive)"}, {"smiles": "CCN(CC)CCOC(=O)C(Cc1cccc2ccccc12)CC1CCCO1", "note": "(stereo not given)", "outcome": "inactive"}, {"smiles": "CCN(CC)CC(=O)OCC(=O)[C@@]1(O)CC[C@H]2[C@@H]3CCC4=CC(=O)CC[C@]4(C)[C@H]3[C@@H](O)C[C@@]21C", "activity change, negative = cytotoxicity": "-27.3% (inactive)"}, {"smiles": "CCN(CC)CCNC(C(=O)OCCC(C)C)c1ccccc1", "note": "(stereo not given)", "outcome": "inactive"}, {"smiles": "CC(=O)c1ccc2c(c1)N(CCCN1CCC(CCO)CC1)c1ccccc1S2", "outcome": "inactive"}, {"smiles": "CCCCNc1cc(C(=O)O)cc(S(N)(=O)=O)c1Oc1ccccc1", "Potency": "inactive"}, {"smiles": "CCCCNc1ccc(C(=O)OCCN(C)C)cc1", "activity change, negative = cytotoxicity": "-0.274% (inactive)"}]}]}
